From publication PMC4336329 (PLoS ONE, 2015)
The campaign covered roughly 310,000 compounds. About 14,000 (4.5%) showed an effect of 50% or more. The effect is printed as a negative number. This is one part of a sample in which strong results are shown more often than they occur.

What follows are compounds tested against human ether-à-go-go-related gene (hERG) potassium channel (human, UniProt Q12809) (assay: primary screen, population patch clamp on CHO cells stably expressing hERG; higher = less effect of the substance).
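Further: peak tail current of the secondary pulse compared with the same well before compound.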

Sequence of human ether-à-go-go-related gene (hERG) potassium channel (Q12809 whole entry, looked up): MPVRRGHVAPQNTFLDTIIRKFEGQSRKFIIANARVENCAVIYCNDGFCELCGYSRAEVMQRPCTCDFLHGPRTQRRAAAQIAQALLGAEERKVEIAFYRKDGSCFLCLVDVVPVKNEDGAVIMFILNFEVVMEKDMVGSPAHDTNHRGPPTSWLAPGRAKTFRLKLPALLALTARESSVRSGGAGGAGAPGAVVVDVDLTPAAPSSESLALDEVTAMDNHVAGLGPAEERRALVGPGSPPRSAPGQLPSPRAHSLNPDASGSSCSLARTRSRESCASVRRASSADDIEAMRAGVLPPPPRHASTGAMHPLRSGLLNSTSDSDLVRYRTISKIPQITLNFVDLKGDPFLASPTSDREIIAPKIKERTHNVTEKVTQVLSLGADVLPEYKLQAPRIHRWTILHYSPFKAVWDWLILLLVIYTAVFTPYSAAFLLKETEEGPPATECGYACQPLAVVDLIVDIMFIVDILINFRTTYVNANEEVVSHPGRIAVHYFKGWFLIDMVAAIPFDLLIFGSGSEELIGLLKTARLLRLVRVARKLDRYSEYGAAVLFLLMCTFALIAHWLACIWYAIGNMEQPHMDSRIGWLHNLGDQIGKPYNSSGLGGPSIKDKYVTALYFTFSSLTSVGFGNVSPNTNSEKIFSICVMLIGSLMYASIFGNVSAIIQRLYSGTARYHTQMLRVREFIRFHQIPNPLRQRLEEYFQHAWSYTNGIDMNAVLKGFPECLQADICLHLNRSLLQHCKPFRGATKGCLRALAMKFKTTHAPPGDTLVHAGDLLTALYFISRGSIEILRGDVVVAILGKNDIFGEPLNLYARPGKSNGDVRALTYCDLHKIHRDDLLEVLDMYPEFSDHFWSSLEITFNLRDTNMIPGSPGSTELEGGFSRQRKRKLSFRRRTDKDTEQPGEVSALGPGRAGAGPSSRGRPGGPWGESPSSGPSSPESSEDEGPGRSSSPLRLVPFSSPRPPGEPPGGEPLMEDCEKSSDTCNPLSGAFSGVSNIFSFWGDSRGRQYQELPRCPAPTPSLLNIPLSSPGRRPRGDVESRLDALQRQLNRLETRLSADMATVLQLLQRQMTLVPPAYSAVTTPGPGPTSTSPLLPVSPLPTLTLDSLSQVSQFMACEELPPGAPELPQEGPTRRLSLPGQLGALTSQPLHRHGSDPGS

| Compound | hERG current change (%, negative = inhibition) at 10uM |
| --- | --- |
| Cc1ccc(N2C(=O)C3C(C2=O)C(C(=O)c2ccc(Cl)cc2)N2CCCC32)cc1 (centres unmarked) | 2.31% |
| O=C(O)c1cccc(N2C(=O)c3cc4cccc(Br)c4cc3C2=O)c1 | 18.4% |
| Cc1nc(-c2ccncc2)nc(NCCNc2ncccc2C(F)(F)F)c1Cl | 6.57% |
| COc1ccc(Cl)cc1NC(=O)c1cc(-c2ccc(C)cc2O)n[nH]1 | 15.9% |
| CC(C)(C)c1csc(NC(=O)c2cccnc2)n1 | 13.6% |
| O=C1Cc2cc(S(=O)(=O)NCc3ccccc3Cl)cc3c2N1CCC3 | 6.14% |
| COc1ccccc1C(=O)Nc1c(C(=O)N(CCN(C)C)Cc2ccco2)oc2ccccc12 | -82.7% |
| CC(C)[C@H](NC(=O)c1ccco1)C(=O)N(C)Cc1c(F)cccc1Cl | -32.3% |
| Cc1ccc(S(=O)(=O)NCC(=O)N/N=C/c2ccc(Cl)cc2)cc1 | -3.55% |
| CCN(CC)CC(=O)N1CCCC(N2CCN(c3cccc(C(F)(F)F)c3)CC2)C1 (centres unmarked) | -10.5% |
| Cc1cccc(OCC(=O)Nc2ccc3oc(=O)ccc3c2)c1 | 8.55% |
| CN1C(C(=O)NCc2cccc(C(F)(F)F)c2)CC2Cn3c(nc4cc(Cl)c(Cl)cc43)C21 (centres unmarked) | -73.6% |
| COc1ccccc1NCC(=O)n1nc(C)cc1C | 29.8% |
| O=C(/C=C/c1cccnc1)c1ccc([N+](=O)[O-])cc1 | -42.3% |
| Cc1cccc(C(=O)NC2CCN(CC(=O)Nc3ccccc3Cl)CC2)c1 | -49% |
| CCOC(=O)C1CCN(C(=O)c2ccc(NC(=O)C3CCCO3)cc2)CC1 (centres unmarked) | -9.35% |
| Cc1ccccc1N1CCN(C(=S)c2ccc(-c3ccc([N+](=O)[O-])cc3)o2)CC1 | 20.2% |
| CCOC(=O)C1CCCN(Cc2ccc(OCc3ccccc3)cc2)C1.O=C(O)C(=O)O (centres unmarked) | -40.6% |
| CCn1c(NCc2cccc(OC)c2OC)nc2ccccc21 | -21% |
| CCC(C(=O)Nc1ccc2c(c1)OCCO2)c1ccccc1 (centres unmarked) | 13.4% |
| Oc1ccccc1C1=Nc2ncnn2C(c2ccc(F)cc2)C1 (centres unmarked) | -80.8% |
| COC(=O)C1=C(C)Nc2c(c(=O)n(C)c(=O)n2C)C1c1cccnc1 (centres unmarked) | -2.61% |

| Compound | hERG current change (%, negative = inhibition) at 10uM |
| --- | --- |
| Cc1cc(=O)[nH]c2c1cnn2Cc1ccccc1 | 3.72% |
| CN1CCN(Cc2cn(C)c3ccccc23)CC1CCO (centres unmarked) | 25.5% |
| CCCN(CCC)CCCNC(=O)Cn1cnc2sc(C)c(S(=O)(=O)N3CCCCC3)c2c1=O | 9.2% |
| CCOC(=O)c1c(C)[nH]c(C(=O)N/N=C/c2ccc(OC)c(OC)c2)c1C | 12.7% |
| COC(=O)c1cc(C(=O)OCC(=O)NC2CCCCCCC2)cc([N+](=O)[O-])c1 | -7.58% |
| Cc1cc(NC(=O)CSc2nc(C3CCCCC3)nc3ccccc23)no1 | 18.9% |
| CCCCNC(=O)Cn1cnc2sc(C)c(S(=O)(=O)N3CCN(c4ccccc4OC)CC3)c2c1=O | 11.4% |
| COc1cc(CCC(=O)Nc2cc(Cl)ccc2N2CCN(C)CC2)cc(OC)c1OC | -10.2% |
| O=C(Nc1ccccc1N1CCN(C(=O)c2ccc(Cl)cc2)CC1)c1cc(Br)ccc1Cl | -67.7% |
| N#CCCN(Cc1cccnc1)C(=O)Nc1ccccc1 | -3.06% |
| CCCNC(=O)c1onc(CSc2cccc(OC)c2)c1C(=O)NCCC | -7.12% |
| COc1ccc([C@@H]2[C@@H]3C(=O)N(C(C)(C)C)C(=O)[C@@H]3[C@]3(Cc4ccc(Cl)cc4)C(=O)N(c4ccc(Br)cc4)C(=O)N23)cc1 | 2.7% |
| CCCCc1ccc(S(N)(=O)=O)cc1 | 15.7% |
| Cc1ccc2c(Cl)cc(Cl)c(OCC(=O)N3CCOCC3)c2n1 | -8.28% |
| Clc1ccc2c(c1)C(c1ccccc1Cl)=NCc1nnc(N3CCN(CCSc4ccccc4)CC3)n1-2.O.O=C(O)/C=C/C(=O)O | -66.5% |
| Cc1cc(C)cc(NC(=S)NCCCO)c1 | -0.803% |
| COc1ccccc1N1CCN(C(=O)c2ccc(-c3ccccc3)cc2)CC1 | -5.25% |
| COc1ccc(OC)c(Nc2cc(-c3ccccc3)nc(N)n2)c1 | -55.9% |
| COC(=O)CSc1nnc(-c2ccccn2)n1Cc1ccco1 | -13.8% |
| CCOC(=O)C1(Cc2ccc(Cl)cc2)CCN(C2CCC2)CC1 | -44.9% |
| O=C(c1cncc(Br)c1)N1CCN(c2ccc([N+](=O)[O-])cc2)CC1 | -77% |
| CCC(CC)C(=O)Nc1ccc([N+](=O)[O-])cn1 | 10.8% |

| Compound | hERG current change (%, negative = inhibition) at 10uM |
| --- | --- |
| NC(=O)c1cccnc1Nc1ccccc1F | 0.0995% |
| Cc1c(C(=O)Nc2ccc3oc(-c4cccnc4)nc3c2)oc2ccccc12 | -16.8% |
| COc1cc(C(=O)COC(=O)C2CCN(c3ccc(C(F)(F)F)cn3)CC2)ccc1OC(F)F | -59.1% |
| CCN1CCN(c2nc3c(c(=O)n(C)c(=O)n3C)n2CCSc2ncccn2)CC1 | 3.51% |
| Cc1ccc(N(CC(=O)NCc2ccc(F)cc2)C(=O)c2ccco2)cc1C | -10.8% |
| O=C(CN(CCc1ccccc1)C(=O)c1csnn1)NC1CCCC1 | -4.71% |
| CC(=O)c1cccc(NC(=O)/C(=C/c2ccco2)NC(=O)c2ccco2)c1 | -18.6% |
| S=C(NCc1ccco1)Nc1cccc(Cl)c1Cl | -3.13% |
| CC1(C)CC(=O)c2c(nc3ccccc3c2N)C1 | -28.8% |
| COc1ccccc1CN1CCCCCC1.O=C(O)C(=O)O | 11.5% |
| Cc1ccc(CNC(=O)CSc2nc(C)cs2)cc1 | 15.4% |
| COc1ccc2c(C)cc(N3CCN(c4ccc(F)cc4)CC3)nc2c1 | -25.7% |
| COc1cc(/C=C/c2[nH]c(=O)[nH]c(=O)c2[N+](=O)[O-])cc(OC)c1O | 7.26% |
| COc1cc(Cl)ccc1NC(=O)COc1ccccc1C(=O)N1CCN(c2ccc(O)cc2)CC1 | -53.9% |
| Cc1c(Cl)cccc1NC(=O)C1COc2ccccc2O1 (centres unmarked) | 8.79% |
| COc1cccc(Oc2ccc(S(=O)(=O)N3CCCC3)cc2[N+](=O)[O-])c1 | -57.1% |
| Cc1ccc(NP(=O)(c2ccccc2)c2nc3ccccc3s2)cc1 (centres unmarked) | 3.27% |
| Cc1cc(C(=O)N/N=C/c2cccc([N+](=O)[O-])c2)c(C)n1-c1ccccc1 | 8.8% |
| O=C(CN1C(=O)CSc2ccc(S(=O)(=O)N3CCCCC3)cc21)NCc1ccccc1Cl | -15.1% |
| c1ccc(C[C@H]2CNCCN2CCc2cccc3ccccc23)cc1 | -35.6% |
| COc1cccc2cc(C(=O)C3=C(O)C(=O)N(c4cc(C)on4)C3c3cccs3)oc12 (centres unmarked) | 22.9% |
| O=C(NC1CC1)C1CCN(c2ncnc3c2sc2cccc(F)c23)CC1 | -52% |

| Compound | hERG current change (%, negative = inhibition) at 10uM |
| --- | --- |
| CCc1ccc2c(c1)c(N=NC1=NC(=O)CS1)c(O)n2C | 0.556% |
| O=C(Cc1cccs1)N1CCN(c2ccc([N+](=O)[O-])cc2)CC1 | -66.1% |
| O=C(CSc1nnc(CNC(=O)c2ccco2)o1)Nc1ccc(OC(F)(F)F)cc1 | -52.6% |
| COc1ccc(-c2n[nH]c3c2C(c2ccc(OC)c(OC)c2)N(c2ccccc2)C3=O)cc1 (centres unmarked) | 3.73% |
| CCC1Oc2ccc(C)cc2N(CC(=O)NCCCN2CCN(Cc3ccccc3)CC2)C1=O (centres unmarked) | -53.9% |
| COc1ccc(OC)c(/C=N/NC(=O)CCc2n[nH]c(=O)[nH]c2=O)c1 | 4.8% |
| CC(Nc1nc(N2CCN(CCO)CC2)nc2ccccc12)c1ccccc1 (centres unmarked) | -60.9% |
| CCOC(=O)c1c2n(c3c(NCc4ccccc4)ncnc13)CCCC2 | -76.3% |
| O=C(NNC(=S)NCc1ccccc1)c1ccc2c(c1)OCO2 | 8.77% |
| CCCCCCCCOC(=O)c1nc(Cl)c(Cl)c(N)c1Cl | -66.3% |
| CC(O)C(=O)O.Cc1ccc(CN(CC(O)COc2cccc3[nH]cc(C)c23)C(C)(C)C)cc1 (centres unmarked) | -60.8% |
| CCOC(=O)N1CCC(NC(=O)c2cccn3c(=O)c4cc(Br)ccc4nc23)CC1 | 3.69% |
| Cc1ccc(NC(=S)N(CCCN2CCOCC2)Cc2ccco2)cc1Cl | -36.6% |
| COCCCNCCCCOc1ccc(Br)cc1C.O=C(O)C(=O)O | -64.6% |
| Cc1cc(OC2CCCCC2)nc(NCc2ccccc2)n1 | 1.82% |
| O=C1CCCN1CCCNC(=S)Nc1ccc(Cl)cc1Cl | -65.5% |
| CCOc1ccccc1-n1nnnc1SCC(=O)NCc1ccco1 | 5.25% |
| CC(Oc1cccc(Cl)c1)C(=O)Nc1cc(S(=O)(=O)N2CCOCC2)ccc1N1CCCCC1 (centres unmarked) | 8.44% |
| COc1ccccc1C(=O)C1CCCN(C(=O)c2ccccn2)C1 (centres unmarked) | 12.4% |
| CC1Sc2ccc(S(=O)(=O)NCCc3ccccc3)cc2NC1=O (centres unmarked) | 12.5% |
